Test results taken from PubChem BioAssay (NCATS).
Inconclusive results are not listed. Entries that show only a call come without a potency. Calls of active or inactive are those of the source. The call rests on the fitted dose curve; in most records, active means well fitted inhibition curve with a large enough effect; inconclusive means small, poorly fitted or top-dose-only effect; inactive means flat fitted curve, though single readings scatter.

The compounds below were run against Calcium and integrin-binding protein 1 (Homo sapiens) (UniProt Q99828) (assay: Primary qHTS for Identification of Calcium Integrin Binding Protein 1 (CIB1) Competitor (AID 1508620;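 further: GST tagged CIB1 binding a fluorescein labelled alphaIIb integrin peptide tracer; top concentration of the series differs between compounds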)). Conditions: CIB1-GST / FITC-alphaIIb peptide fluorescence polarization; series mostly up to 114 µM.
Summary of the method: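 Fluorescence polarization competition: CIB1-GST (1 uM final) preincubated with compound 15 min at room temperature, then FITC-labeled alphaIIb peptide (100 nM final) added for another 15 min. Polarization read at Ex 480/Em 540.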

Calcium and integrin-binding protein 1 (Homo sapiens), sequence (Q99828 whole entry, looked up): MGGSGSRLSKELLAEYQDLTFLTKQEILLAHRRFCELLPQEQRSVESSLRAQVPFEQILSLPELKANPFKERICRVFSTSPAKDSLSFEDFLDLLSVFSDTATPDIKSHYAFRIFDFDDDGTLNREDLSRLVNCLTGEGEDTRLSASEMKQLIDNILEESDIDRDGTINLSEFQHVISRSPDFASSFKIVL

Row | Structure (SMILES) | Potency
1 | COc1cccc(Nc2ccc(N3CCN(C(C)=O)CC3)cc2)c1OC | inactive
2 | O=C(O)c1ccc2c(c1)C(=O)N([C@H](Cc1ccc(F)cc1)C(=O)O)C2=O | inactive
3 | COc1ccccc1NC(=O)C1=C(C)NC(Nc2nc3ccccc3o2)=NC1c1ccccc1Br (stereo not given) | inactive
4 | O=S(=O)(Nc1ccccc1)c1ccc(O)c2ncccc12 | inactive
5 | COc1cc(OC)cc(C2=Nn3c(nnc3-c3ccccc3OC)SC2)c1 | inactive
6 | CCn1cnc2c(NCc3cccnc3)nc(C#N)nc21 | inactive
7 | Cc1noc(C)c1-c1ccc2ncnc(NCc3ccccc3F)c2c1 | inactive
8 | COc1cc2ncnc(N(C)Cc3cccs3)c2cc1-c1ccc2c(c1)OCO2 | inactive
9 | Cc1ccccc1C(=O)N1CCc2cc(-c3nc(NC(=O)Cc4ccc5ccccc5c4)sc3C)ccc21 | inactive
10 | N#Cc1ccc(N2CCN(S(=O)(=O)c3ccc4c(c3)CC(=O)N4)CC2)cc1 | inactive
11 | CC(=O)Nn1c(C)nc2sc3c(c2c1=O)CCNC3 | inactive
12 | CCOc1ccccc1-c1nnc2n1N=C(c1ccc(OC)cc1)CS2 | inactive
13 | O=C1c2ccccc2C(=O)N1c1cncc2ccccc12 | inactive
14 | COc1ccccc1C1=Nn2c(nnc2-c2cccc(OC)c2OC)SC1 | inactive
15 | CS(=O)(=O)c1ccc(C(=O)OCC(=O)N2CCN(Cc3ccccc3)CC2)cc1[N+](=O)[O-] | inactive
16 | O=C1CCc2cc(Cl)c(S(=O)(=O)Nc3ccc(Cl)c(Cl)c3)cc2N1 | inactive
17 | Cc1cc(N[S+](=O)([O-])c2cc3c(cc2F)NC(=O)CC3)ccc1Br | inactive
18 | Cc1cc(N[S+](=O)([O-])c2cc3c(cc2Cl)NC(=O)CO3)ccc1Cl | inactive
19 | COc1ccccc1C1=Nn2c(COc3ccccc3)nnc2SC1 | inactive
20 | Cc1cc(N[S+](=O)([O-])c2ccc3c(c2)CCC(=O)N3C)ccc1F | inactive

Row | Structure (SMILES) | Potency
21 | N#Cc1nc(NCC(F)F)c2ncn(-c3cccc(Cl)c3)c2n1 | inactive
22 | COc1ccc(-c2ccc3ncnc(NCCc4cnc[nH]4)c3c2)cc1OC | inactive
23 | Cn1c2cc(C(=O)O)sc2c2cnn(Cc3ccccc3F)c(=O)c21 | inactive
24 | Cc1noc(C)c1-c1ccc(Nc2nc(-c3ccncc3)nc3ccccc23)cc1F | inactive
25 | CN(Cc1ccc(-c2ccccc2)cc1)c1nc(-c2ccccc2C(F)(F)F)nc2ccccc12 | inactive
26 | COc1cc(Nc2nc(-c3ccncc3)nc3ccccc23)ccc1N1CCN(C)CC1 | inactive
27 | O=C(CN1C(=O)N/C(=C\c2cccn2-c2cccc(C(=O)O)c2)C1=O)Nc1cccc(F)c1 | inactive
28 | Cc1ccc(NC(=O)CN2C(=O)N/C(=C\c3cccn3-c3ccc([S+](N)(=O)[O-])cc3)C2=O)cc1 | inactive
29 | COc1ccc(C2c3c(nc(CCCc4ccccc4)[nH]c3=O)Oc3ccc4ccccc4c32)cc1OC (stereo not given) | inactive
30 | Cc1ccc(-c2ccc(=O)n(CC(=O)NCCc3ncc[nH]3)n2)cc1 | inactive
31 | O=S(=O)(c1ccsc1)N1CCN(c2nc(-c3cccs3)nc3ccccc23)CC1 | inactive
32 | Clc1cccc(-c2ccc3ncnc(NCc4cccnc4)c3c2)c1 | inactive
33 | CCNC(=O)c1ccc(-c2ccc3ncnc(NCc4ccc(C)o4)c3c2)o1 | inactive
34 | CCOC(=O)c1c(/C=N/Nc2ccccc2)c2sc(C)cc2n1C | inactive
35 | COc1cccc(CNc2ccc(S(=O)(=O)Nc3nc4ccccc4o3)cc2)c1O | inactive
36 | Cc1cc2c(s1)c1cnn(Cc3c(Cl)cccc3Cl)c(=O)c1n2C | inactive
37 | COc1ccc(-c2nnc3n2N=C(c2ccccc2OC)CS3)cc1 | inactive
38 | c1nc(NCc2ccoc2)c2cc(-c3ccc4c(c3)OCO4)ccc2n1 | inactive
39 | Cc1csc(CNc2ncnc3ccc(-c4ccc5c(c4)OCO5)cc23)n1 | inactive
40 | CCCCN(C)C(=O)Cn1nc(-c2ccc(C(C)(C)C)cc2)ccc1=O | inactive
